This note sets out measurements from PubChem BioAssay.

Calls of active or inactive are those of the source. Unless noted, how the calls were made is not given here.

The nature of test [1]: compounds binding Alexa647 anti-His antibody – biochemical, small-molecule microarray, 635 nm fluorescence, artefact control for SMM control protein annotation, primary screen (AID 1128).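 Further: score merges feature fluorescence with signal-to-noise for each printed compound spot.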 The conditions noted are these: higher = more signal.
The subject of test [2] is Human papillomavirus type 1a E7 protein (residues 1-88). The experiment in a line: HPV1a E7 small-molecule binders, primary screen, biochemical, small-molecule microarray, residues 1-88, 635 nm (AID 1129). The following applies: small-molecule microarray binding, fluorescence 635 nm; higher = more signal.
The target in test [3] is Focal adhesion kinase 1 (Homo sapiens) (UniProt Q05397). The experiment in a line: PTK2 protein binding on printed compound slides – biochemical, small-molecule microarray, 635/667 nm fluorescence, BSA, DTT, primary screen (AID 1130).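 Further: composite of spot emission at 667 nm and signal to noise over triplicate slides.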 The conditions noted are these: 635 nm fluorescence, higher = more signal.
Test [4] concerns Fibrinogen (Alexa647-labelled). The experiment in a line: Alexa647-fibrinogen binding to printed small molecules – biochemical, small-molecule microarray, 635/667 nm fluorescence, artefact control for SMM control-protein annotation, profiling panel (AID 1131).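 Further: z-score merges 667 nm fluorescence with per-spot signal-to-noise over triplicate slides.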 The conditions noted are these: fibrinogen-A647 binding fluorescence, higher = more signal.
The target of test [5] is Follistatin (Homo sapiens) (UniProt P19883). The test is described as follows: FST protein binding to printed compounds – biochemical, small-molecule microarray, 635/667 nm fluorescence, primary screen (AID 1132). The conditions noted are these: 635 nm fluorescence, higher = more signal.
Test [6] deals with Fibroblast growth factor 2 (Homo sapiens) (UniProt P09038). The test is described as follows: basic fibroblast growth factor binding to printed compounds – biochemical, small-molecule microarray, 635/667 nm fluorescence, primary screen (AID 1133). The conditions noted are these: FGF2, fluorescence 635/667, higher = more signal.
A short description of test [7]: JC-1 mitochondrial potential readout, lung cancer cells – cell-based, A549, JC-1 fluorescence, basal, 24 h, 100 nL, profiling panel (AID 1138).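 Further: A549 lung adenocarcinoma cells under basal conditions with no added stimulus; test concentration not given here.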 The conditions noted are these: higher = more signal.
A further test deals with Lefty1. The experiment in a line: Lefty1 protein binding to printed compounds – biochemical, small-molecule microarray, 635/667 nm fluorescence, primary screen (AID 1139). The following applies: fluorescence 635/667, higher = more signal.
For test [8], the system named is wheat germ agglutinin (Triticum aestivum), Alexa647-labelled. The test is described as follows: Alexa647-WGA lectin binding to printed small molecules – biochemical, small-molecule microarray, 635/667 nm fluorescence, artefact control for SMM control-protein annotation, profiling panel (AID 1140).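 Further: score merges 667 nm feature emission with signal to noise over triplicate slides.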 The conditions noted are these: WGA-A647 binding, 635 nm fluorescence, higher = more signal.

Test [9] addresses Luciferin 4-monooxygenase (Photinus pyralis) (UniProt P08659). The experiment in a line: inhibition of purified Photinus pyralis luciferase – biochemical, luminescence, purified enzyme, 2006 set, primary screen (AID 1141).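 Further: cell-free assay with purified firefly luciferase at 100 ng per well in PBS; test concentration not given here.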 The conditions noted are these: purified firefly luciferase, SteadyGlo luminescence, 30 min; higher = more signal, called active from +8 up or from −8 down.
Test [10] concerns Wnt5a (protein binding on small-molecule microarray). The test is described as follows: small molecules binding Wnt5a protein – biophysical, small-molecule microarray, 635/667 nm fluorescence, primary screen (AID 1142).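 Further: fluorescence read at 667 nm with signal to noise per printed feature.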 The conditions noted are these: 635 nm fluorescence, higher = more signal.
A short description of test [11]: ATP-based viability of Huh7 replicon cells – cell-based, CellTiter-Glo luminescence, basal, 48 h, cytotoxicity control for HCV replication inhibitor project, primary screen (AID 1143).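 Further: Huh7 hepatoma cells carrying a hepatitis C replication reporter with no stimulus; test concentration not given here.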 The conditions noted are these: higher = more signal, called active from +8 up or from −8 down. Background: In antiviral work, replicon cells carry a viral genome segment that copies itself.

Test [12] is described as follows: Pseudomonas biofilm growth suppression – PAO1 strain, BacTiter-Glo luminescence, LB-PBS, primary screen (AID 1144). The following applies: P. aeruginosa PAO1 biofilm, 12 h, higher = more signal.
The nature of test [13]: basal CRE-LacZ reporter activity in PC12 – cell-based, unstimulated, primary screen (AID 1145). The following applies: no forskolin, luminescence, 4.5 h, higher = more signal, called active from +8 up or from −8 down.
Test [14] can be described thus: forskolin-driven CRE-LacZ activity in PC12 – cell-based, CRE-LacZ reporter, forskolin-stimulated, primary screen (AID 1146).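 Further: PC12 cells with 6xCRE LacZ reporter stimulated by forskolin 10 µM; beta-galactosidase reporter signal reflecting CREB driven transcription.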 The following applies: luminescence, 4.5 h, higher = more signal, called active from +8 up or from −8 down.
Test [15] addresses Streptavidin (Streptomyces avidinii) (UniProt P22629). The experiment in a line: compounds binding control protein streptavidin – biophysical, small-molecule microarray, 635/667 nm fluorescence, artefact control for SMM compound annotation, primary screen (AID 1147).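 Further: signal reflects streptavidin binding to arrayed compounds as a control protein.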 The following applies: higher = more signal.
The nature of test [16]: probe aInhba binding on compound microarray – biochemical, small-molecule microarray, 635/667 nm fluorescence, primary screen (AID 1148).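 Further: score merges 667nm spot fluorescence with signal-to-noise for antibody binding to printed compounds.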 The following applies: higher = more signal.
The target of test [17] is Torsin-1A (Homo sapiens) (UniProt O14656). The test is described as follows: TOR1A wild-type binding on microarray – cell lysate, small-molecule microarray, lysate, 635/667 nm, primary screen (AID 1149). The conditions noted are these: COS7 hTOR1A-WT lysate, 635 nm fluorescence, higher = more signal.
For test [18] the target is unchanged. The test is described as follows: torsin A mutant lysate binding on microarrays – cell lysate, small-molecule microarray, COS7 lysate, 635/667 nm fluorescence, primary screen (AID 1150).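 Further: score pools 667 nm emission and signal to noise measuring lysate protein binding.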 The following applies: COS7 hTOR1A mutant lysate, 635 nm fluorescence, higher = more signal.
Test [19] relates to Sonic hedgehog protein (Shh). The test is described as follows: Sonic hedgehog microarray binding compounds – biochemical, small-molecule microarray, 635/667 nm fluorescence, primary screen (AID 1151).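 Further: Shh protein binding to compounds spotted on small-molecule microarray slides; score combines spot fluorescence intensity with signal-to-noise across triplicate slides.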 The conditions noted are these: 635 nm fluorescence, higher = more signal.

Sequence of Streptavidin (Streptomyces avidinii) (P22629 whole entry, looked up): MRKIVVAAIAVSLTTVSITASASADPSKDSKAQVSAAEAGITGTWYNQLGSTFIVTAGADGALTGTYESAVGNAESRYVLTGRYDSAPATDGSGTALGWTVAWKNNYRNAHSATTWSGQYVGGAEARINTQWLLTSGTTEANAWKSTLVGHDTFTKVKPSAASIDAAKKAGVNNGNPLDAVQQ
Sequence of Fibroblast growth factor 2 (Homo sapiens) (P09038 whole entry, looked up): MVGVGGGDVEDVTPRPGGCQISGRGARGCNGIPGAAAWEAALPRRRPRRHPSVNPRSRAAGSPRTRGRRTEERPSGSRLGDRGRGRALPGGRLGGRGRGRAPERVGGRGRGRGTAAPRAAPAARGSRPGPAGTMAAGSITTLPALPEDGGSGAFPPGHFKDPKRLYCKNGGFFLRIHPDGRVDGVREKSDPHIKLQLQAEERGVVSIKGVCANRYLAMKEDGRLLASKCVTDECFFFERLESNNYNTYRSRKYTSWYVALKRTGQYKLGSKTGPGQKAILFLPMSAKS
Sequence of Torsin-1A (Homo sapiens) (O14656 whole entry, looked up): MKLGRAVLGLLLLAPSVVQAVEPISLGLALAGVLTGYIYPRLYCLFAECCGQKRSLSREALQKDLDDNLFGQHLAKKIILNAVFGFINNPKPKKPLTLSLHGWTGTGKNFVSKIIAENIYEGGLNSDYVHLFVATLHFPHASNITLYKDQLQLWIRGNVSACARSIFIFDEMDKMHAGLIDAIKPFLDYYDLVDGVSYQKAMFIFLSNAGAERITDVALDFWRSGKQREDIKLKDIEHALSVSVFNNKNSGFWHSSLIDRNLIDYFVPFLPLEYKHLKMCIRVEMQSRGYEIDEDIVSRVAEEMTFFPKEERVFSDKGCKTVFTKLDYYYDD
Sequence of Luciferin 4-monooxygenase (Photinus pyralis) (P08659 whole entry, looked up): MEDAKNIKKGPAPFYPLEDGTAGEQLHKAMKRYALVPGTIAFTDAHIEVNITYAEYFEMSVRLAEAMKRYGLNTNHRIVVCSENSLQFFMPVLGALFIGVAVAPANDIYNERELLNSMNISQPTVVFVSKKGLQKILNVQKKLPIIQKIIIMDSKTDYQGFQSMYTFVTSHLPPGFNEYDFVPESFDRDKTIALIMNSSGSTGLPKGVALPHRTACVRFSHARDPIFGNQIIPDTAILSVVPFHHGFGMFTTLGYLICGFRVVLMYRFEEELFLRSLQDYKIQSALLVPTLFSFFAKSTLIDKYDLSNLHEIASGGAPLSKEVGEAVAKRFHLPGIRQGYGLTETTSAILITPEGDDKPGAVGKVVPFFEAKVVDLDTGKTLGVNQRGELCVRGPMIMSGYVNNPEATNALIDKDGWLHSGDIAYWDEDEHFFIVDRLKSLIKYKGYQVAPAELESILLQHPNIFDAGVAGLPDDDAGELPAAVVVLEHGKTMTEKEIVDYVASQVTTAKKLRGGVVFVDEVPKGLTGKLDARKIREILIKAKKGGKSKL
Sequence of Focal adhesion kinase 1 (Homo sapiens) (Q05397 whole entry, looked up): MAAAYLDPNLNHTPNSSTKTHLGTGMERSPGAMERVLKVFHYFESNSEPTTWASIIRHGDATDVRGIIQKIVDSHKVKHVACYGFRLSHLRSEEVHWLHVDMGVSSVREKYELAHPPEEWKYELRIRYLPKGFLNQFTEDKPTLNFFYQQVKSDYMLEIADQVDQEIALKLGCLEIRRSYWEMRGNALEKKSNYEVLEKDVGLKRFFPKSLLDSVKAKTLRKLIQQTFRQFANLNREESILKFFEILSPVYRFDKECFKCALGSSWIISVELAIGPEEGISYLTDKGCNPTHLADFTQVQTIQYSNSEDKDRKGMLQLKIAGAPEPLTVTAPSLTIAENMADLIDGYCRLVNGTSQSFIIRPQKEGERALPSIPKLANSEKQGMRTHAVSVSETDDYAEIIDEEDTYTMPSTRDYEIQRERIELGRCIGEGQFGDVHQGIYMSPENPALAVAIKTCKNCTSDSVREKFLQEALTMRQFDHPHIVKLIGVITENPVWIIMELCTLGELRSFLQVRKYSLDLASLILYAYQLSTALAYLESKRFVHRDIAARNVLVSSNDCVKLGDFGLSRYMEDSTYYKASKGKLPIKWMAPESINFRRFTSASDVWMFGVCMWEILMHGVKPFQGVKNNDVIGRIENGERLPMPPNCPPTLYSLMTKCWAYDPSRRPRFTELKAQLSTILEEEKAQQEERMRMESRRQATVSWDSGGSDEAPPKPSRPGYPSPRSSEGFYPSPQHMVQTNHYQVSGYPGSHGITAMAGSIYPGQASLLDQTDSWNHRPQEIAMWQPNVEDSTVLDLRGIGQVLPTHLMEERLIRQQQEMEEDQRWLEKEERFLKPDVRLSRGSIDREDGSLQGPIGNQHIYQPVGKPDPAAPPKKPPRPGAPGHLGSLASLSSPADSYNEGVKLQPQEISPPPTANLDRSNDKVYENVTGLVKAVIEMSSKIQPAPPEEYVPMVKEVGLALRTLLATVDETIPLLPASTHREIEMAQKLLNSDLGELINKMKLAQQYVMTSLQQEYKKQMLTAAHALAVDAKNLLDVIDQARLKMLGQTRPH
Sequence of Follistatin (Homo sapiens) (P19883 whole entry, looked up): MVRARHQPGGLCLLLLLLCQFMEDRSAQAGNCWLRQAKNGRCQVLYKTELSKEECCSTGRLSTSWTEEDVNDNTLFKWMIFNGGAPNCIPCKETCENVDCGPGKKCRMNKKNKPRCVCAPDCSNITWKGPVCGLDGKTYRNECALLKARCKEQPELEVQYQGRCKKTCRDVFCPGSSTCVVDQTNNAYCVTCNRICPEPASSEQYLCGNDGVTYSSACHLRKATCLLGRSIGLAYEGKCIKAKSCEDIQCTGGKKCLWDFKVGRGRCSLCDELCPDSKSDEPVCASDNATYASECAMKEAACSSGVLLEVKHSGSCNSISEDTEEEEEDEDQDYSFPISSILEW

Regarding `CC[C@@H](c1ccccc1)n1c(=O)n2n(c1=O)[C@H]1[C@H](O)[C@@H]3O[C@@H]3C(=NOCC(C)C)[C@H]1CC2`, the composite z-score in test [1] is 0.356; in test [2], 0.0566; in [3] it was -0.267; in test [4] it was -0.203; in [5], 0.38; in test [6], 0.0571. Besides, the composite z-score in the test on Lefty1 was 0.542; in test [8], -0.0401; in test [10], -0.11; in test [15] it was -0.36; in test [16], -0.0405; with Torsin-1A (Homo sapiens) [17], -0.132. The composite z-score with Torsin-1A (Homo sapiens) [18] is -0.115; in [19] it was 0.636. Further, the z-score in test [7] was -0.492; in test [9], 0.292 (inactive); in [11], 0.529 (inactive); in test [12] it was 0.51 (inactive); in test [13] it was 0.786 (inactive); in [14], 0.671 (inactive).

Take `C#C[C@@H](CC)O[Si](C#Cc1ccc(Oc2ccccc2)cc1)(C(C)C)C(C)C`: the composite z-score in test [1] was 0.491; in [2], 0.649; in test [3], -0.0378; in [4] it was 0.15; in test [5] it was 0.395; in [6] it was 0.307. Besides, the composite z-score is 0.63 with Lefty1; 0.299 in test [8]; 0.142 in test [10]; -0.149 in test [15]; -0.0736 in test [16]; 0.293 with Torsin-1A (Homo sapiens) [17]. The results for the composite z-score (with Torsin-1A (Homo sapiens) [18]; in [19]) were 0.321 and 0.486, respectively. The z-score in [7] is -1.81; in [9], 0.0007 (inactive); in test [11], -0.533 (inactive); in [12], 0.159 (inactive); in [13] it was -0.738 (inactive); in test [14] it was 0.0319 (inactive).

Consider `C=C(/C(=C/C[C@H](OC(C)=O)c1ccc(OCCO)cc1)c1cnc2ccccc2c1)C(C)C`, for which the composite z-score was 0.888 in test [1]; 1.19 in [2]; -0.0763 in test [3]; 0.921 in test [4]; 1.45 in [5]; 1.31 in test [6]. Also, the composite z-score in the test on Lefty1 is 1.48; in test [8] it was 0.585; in test [10] it was 0.826; in [15], 0.868; in test [16], -0.108; in the test with Torsin-1A (Homo sapiens) [17], 0.55. Also, the composite z-score with Torsin-1A (Homo sapiens) [18] turned out to be 1; in test [19] it was 2.21. The z-score was 0.414 in [7]; -0.477 (inactive) in test [9]; -2.51 (inactive) in test [11]; -1.37 (inactive) in test [12]; 2.06 (inactive) in test [13]; -0.586 (inactive) in [14].

On to `CO[C@@H]1COC(=O)[C@H](C)NC(=O)[C@@H](C)COC(=O)CCC[C@H]1C`, for which the composite z-score in test [1] was -0.356; in [2] it was 0.0754; in [3], 0.574; in [4], -0.796; in test [5] it was 0.775; in test [6], 0.851. The composite z-score is 0.784 with Lefty1; 0.405 in [8]; -0.0361 in test [10]; -0.185 in [15]; -0.128 in test [16]; 0.738 with Torsin-1A (Homo sapiens) [17]. Also, the composite z-score was found to be 0.462 in the test with Torsin-1A (Homo sapiens) [18] and 1.24 in test [19]. Also, the z-score in test [7] is -0.816; in test [9] it was 0.981 (inactive); in test [11] it was -0.639 (inactive); in test [12], 0.019 (inactive); in test [13], 0.085 (inactive); in [14], 0.396 (inactive).

Turning to `N#Cc1ccc(NN2C(C(O)c3cc(C(F)(F)F)cc(C(F)(F)F)c3)C=CC3C(=O)N(c4ccccc4)C(=O)C32)cc1` (stereo not given), the composite z-score is 0.94 in [1]; 1.17 in test [2]; 0.756 in test [3]; 0.932 in test [4]; 1.11 in test [5]; -0.477 in [6]. Besides, the composite z-score in the test on Lefty1 came out at 0.265; in test [8] it was 1.16; in test [10], 0.261; in test [15] it was 1.39; in [16], 0.231; in the test with Torsin-1A (Homo sapiens) [17], 1.43. Besides, the composite z-score with Torsin-1A (Homo sapiens) [18] was 1.06; in [19], -0.0099. Besides, the z-score in test [7] is 0.277; in test [9], -0.514 (inactive); in test [11] it was -2.24 (inactive); in [12], -0.875 (inactive); in test [13], 0.822 (inactive); in [14] it was -0.389 (inactive).
